# Inconclusive results are not listed. Activity calls are given as the source filed them. How the source made its calls: active means hit-call score of the fitted dose curve at least 0.9, where 1 is the maximum; inconclusive means response in the unintended direction; inactive means score below 0.9.
# Biological target: human Caspase 5 (CASP5), CASP5 (gene 838) (UniProt P51878)
# Experiment: NVS_ENZ_hCASP5: NovaScreen (NVS) Enzymatic Assay for human Caspase 5 (CASP5) (AID 2283137)
# In short: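 Fluorescent substrate readout of CASP5 activity (loss-of-signal), measured 2 h post-dose. Protein expressed in E. coli. Primary screen duplicate at 25 uM; actives meeting threshold (e.g., 30% inhibition) rerun singleton, max 50 uM.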
# human Caspase 5 (CASP5), CASP5 (gene 838), sequence (P51878 whole entry, looked up): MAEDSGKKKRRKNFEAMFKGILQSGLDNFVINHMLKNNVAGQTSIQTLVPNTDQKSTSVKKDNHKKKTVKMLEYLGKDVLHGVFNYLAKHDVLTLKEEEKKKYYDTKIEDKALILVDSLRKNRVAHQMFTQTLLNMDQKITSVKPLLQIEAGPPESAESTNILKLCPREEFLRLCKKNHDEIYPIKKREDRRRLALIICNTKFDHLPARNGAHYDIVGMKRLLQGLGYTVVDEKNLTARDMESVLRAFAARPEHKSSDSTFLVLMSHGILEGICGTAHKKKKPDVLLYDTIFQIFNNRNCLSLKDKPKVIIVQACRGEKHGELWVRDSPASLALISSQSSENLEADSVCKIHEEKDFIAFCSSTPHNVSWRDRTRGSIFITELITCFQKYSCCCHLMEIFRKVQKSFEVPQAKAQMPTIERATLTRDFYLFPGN
SMILES,AC50,outcome
Nc1cccc2ccccc12,45.2 µM (active),
O=[N+]([O-])c1ccc2c3c(cccc13)CC2,25 µM (active),
CC(=O)[O][Hg][c]1ccccc1,1.8 µM (active),
Nc1ncc([N+](=O)[O-])s1,9.06 µM (active),
O=C1C2(Cl)C3(Cl)C4(Cl)C(Cl)(Cl)C5(Cl)C3(Cl)C1(Cl)C5(Cl)C24Cl (centres undefined),,inactive
O=C(O)C(F)(F)C(F)(F)C(F)(F)C(F)(F)C(F)(F)C(F)(F)C(F)(F)C(F)(F)C(F)(F)C(F)(F)F,3.6 µM (active),
Cn1sc(Cl)cc1=O,,inactive
CCCCCCCCc1ccc(O)cc1,,inactive

# Biological target: human AKT serine/threonine Kinase 1 (AKT1), AKT1 (gene 207) (UniProt P31749)
# Sequence (P31749 whole entry, looked up): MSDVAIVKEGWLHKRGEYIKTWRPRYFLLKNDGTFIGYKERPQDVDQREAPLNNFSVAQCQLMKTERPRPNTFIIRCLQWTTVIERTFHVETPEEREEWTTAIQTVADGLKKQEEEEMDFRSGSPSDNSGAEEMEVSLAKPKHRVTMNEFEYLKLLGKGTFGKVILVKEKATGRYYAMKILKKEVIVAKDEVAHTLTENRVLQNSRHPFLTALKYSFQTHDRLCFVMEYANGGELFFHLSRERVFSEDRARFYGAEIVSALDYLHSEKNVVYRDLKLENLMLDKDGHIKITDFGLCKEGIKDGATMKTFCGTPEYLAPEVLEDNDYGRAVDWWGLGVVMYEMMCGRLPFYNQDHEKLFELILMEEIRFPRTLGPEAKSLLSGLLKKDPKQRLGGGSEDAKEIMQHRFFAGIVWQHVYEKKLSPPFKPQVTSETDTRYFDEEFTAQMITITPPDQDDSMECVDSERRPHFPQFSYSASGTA
# Experiment: NVS_ENZ_hAKT1: NovaScreen (NVS) Enzymatic Assay for human AKT serine/threonine Kinase 1 (AKT1) (AID 2283138)
# In short: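 Fluorescence and mobility-shift readout of kinase activity, taken 1 h post-dosing in a cell-free format with recombinant protein. Primary screen at 25 uM in duplicate; hits (e.g. 30% inhibition) retested in concentration series topping at 50 uM.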
SMILES,outcome,AC50
CCC(=O)C(CC(C)N(C)C)(c1ccccc1)c1ccccc1 (centres undefined),inactive,
ClC1(Cl)C2(Cl)C3(Cl)C4(Cl)C(Cl)(Cl)C5(Cl)C3(Cl)C1(Cl)C5(Cl)C24Cl (centres undefined),inactive,
C=CC(=O)OCCCCCC(C)C,inactive,
O=C(O)C(F)(F)C(F)(F)C(F)(F)C(F)(F)C(F)(F)C(F)(F)C(F)(F)C(F)(F)C(F)(F)C(F)(F)F,,1.59 µM (active)
CCOP(=S)(OCC)SCSP(=S)(OCC)OCC,inactive,

# Biological target: human Beta-secretase (BACE), BACE1 (gene 23621) (UniProt P56817)
# Sequence (P56817 whole entry, looked up): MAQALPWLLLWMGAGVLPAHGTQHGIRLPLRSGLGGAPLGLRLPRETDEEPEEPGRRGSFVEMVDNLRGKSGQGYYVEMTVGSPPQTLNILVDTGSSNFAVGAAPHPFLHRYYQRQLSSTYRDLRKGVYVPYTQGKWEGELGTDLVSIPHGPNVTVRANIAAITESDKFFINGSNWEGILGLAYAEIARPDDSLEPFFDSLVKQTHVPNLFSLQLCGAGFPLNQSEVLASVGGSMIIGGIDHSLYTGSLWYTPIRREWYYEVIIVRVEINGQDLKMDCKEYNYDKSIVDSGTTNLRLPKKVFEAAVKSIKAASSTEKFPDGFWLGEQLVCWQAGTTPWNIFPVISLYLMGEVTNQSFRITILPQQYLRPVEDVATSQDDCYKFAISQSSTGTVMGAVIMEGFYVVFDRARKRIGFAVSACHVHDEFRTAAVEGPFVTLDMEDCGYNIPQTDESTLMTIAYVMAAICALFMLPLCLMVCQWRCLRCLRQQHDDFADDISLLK
# Experiment: NVS_ENZ_hBACE: NovaScreen (NVS) Enzymatic Assay for human Beta-secretase (BACE) (AID 2283140);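 further: hits are inhibitors that reduce fluorescent substrate signal versus DMSO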
# In short: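 SF9-expressed enzyme, cell-free; fluorescent substrate readout after 1 h. Screened at 25 uM single concentration, duplicate; hits retested in concentration series. Activity relative to DMSO baseline, loss-of-signal.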
SMILES,AC50,outcome
C=C(C)C(=O)[O][Sn]([CH2]CCC)([CH2]CCC)[CH2]CCC,8.77 µM (active),
O=C(O)C(F)(F)C(F)(F)C(F)(F)C(F)(F)C(F)(F)C(F)(F)F,18.6 µM (active),
O=C1C2(Cl)C3(Cl)C4(Cl)C(Cl)(Cl)C5(Cl)C3(Cl)C1(Cl)C5(Cl)C24Cl (centres undefined),,inactive
O=C(Nc1ccc2[nH]ccc2c1)c1cc2cc(F)ccc2n1Cc1cccc(F)c1,,inactive
COc1cc(-c2ccc(N)c(OC)c2)ccc1N,16.4 µM (active),
O=C(O)C(F)(F)C(F)(F)C(F)(F)C(F)(F)C(F)(F)C(F)(F)C(F)(F)C(F)(F)C(F)(F)C(F)(F)F,1.51 µM (active),
CC(C)CCCCCCOC(=O)c1ccccc1C(=O)OCCCCCCC(C)C,8.09 µM (active),
COc1cc2c(cc1OC)[C@@]13CCN4CC5=CCO[C@H]6CC(=O)N2[C@H]1[C@H]6[C@H]5C[C@H]43,6.44 µM (active),
Cn1sc(Cl)cc1=O,,inactive
CCN1CCC2(CC1)COc1cc3c(cc12)N(C(=O)c1ccc(-c2ccc(-c4nnc(C)o4)cc2C)cc1)CC3,28.3 µM (active),
COP(=S)(OC)Oc1ccc(Sc2ccc(OP(=S)(OC)OC)cc2)cc1,2.51 µM (active),
